This assay deals with 4-diphosphocytidyl-2-C-methyl-D-erythritol kinase IspE (bacterial, species not stated). The assay can be described thus: Confirmatory Assay for Inhibitors of Human Galactokinase (GALK): CDP-Me assay counterscreen. The following applies: ATP depletion, Kinase-Glo luminescence; series mostly up to 115 µM. From the text: NIH Molecular Libraries Probe Production Centers Network [MLPCN] NIH Chemical Genomics Center [NCGC] MLPCN Grant: R03 MH085689-01 Assay Submitter (PI): Kent Lai (University of Utah School of Medicine, 50 N Mario Capecchi Drive, Salt Lake City, UT 84132) NCGC Assay Overview The GHMP kinase family is a unique class of important enzymes that plays an essential role in many metabolic processes. It contains more than 170 protein members among which are the galactokinase (GALK) and the CMK enzymes. GALK plays a crucial role in galactose processing and is a potential therapeutic target for Classic Galactosemia (OMIM: 230400). CMK is involved for the non-mevalonate synthesis of isoprenoids precursors and natural products like sterols or ubiquinones which are important to many biological functions. […]
NCGC Assay Protocol Summary: Three uL/well of substrate solution (15 uM ATP, 30 uM CDP-ME, 20 mM HEPES pH8.0, 5 mM MgCl2, 40 mM KCl, 1 mM DTT, 0.01% BSA final concentration) was dispensed into 1536-well, assay plates (Greiner, solid white medium-binding plates) with Aurora Discovery BioRAPTR Flying Reagent Dispenser (FRD; Beckton-Dickenson). […] After 1 min, luminescence was detected with the ViewLux plate reader (Perkin Elmer, Waltham, MA) using a 1 sec exposure time and 2x binning settings.

Records with an inconclusive call do not appear. Active and inactive are the calls of the source. The call rests on the fitted dose curve; in most records, active means well fitted curve in the direction sought with a large enough effect; inconclusive means small, poorly fitted or top-dose-only effect, or another doubt; inactive means no such curve, though single readings can be large or run the other way.

On to `O=C1NC(=S)N(Cc2ccco2)C(=O)/C1=C\c1cccs1`, for which the outcome was inactive.

Turning to `COCCCn1c(N)c(C(=O)NCc2ccco2)c2nc3ccccc3nc21`, the outcome was inactive.

Source of the values: PubChem BioAssay AID2017 (National Center for Advancing Translational Sciences (NCATS), 2009).
